# Measurements as given in PubChem BioAssay (NCATS).
# Inconclusive results are not listed. Where a call stands in place of a potency, no number is given. Values without a mark were called inactive. Active and inactive are the calls of the source. Unless noted, calls follow the shape of the dose curve; as a rule, active = well fitted curve in the direction sought with a large enough effect; inconclusive = small, poorly fitted or top-dose-only effect, or another doubt; inactive = no such curve, though single readings can be large; an effect the other way counts as inactive or inconclusive.
# How the values were obtained:
# [1] = qHTS to identify inhibitors of the type 1 interferon - major histocompatibility complex class I in skeletal muscle: primary screen against the NCATS Mechanism Interrogation Plate v5.0 (MIPE) Libary (AID 1347411); also: nearly all actives have a fitted effect of over 65% in size
# Method in brief: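 Immortalized human myoblasts (C25cl48) with HiBit knocked into endogenous HLA-B*08:01 were stimulated with 4 ng/ml IFN-beta and given compounds in 11-point 1:3 titration from 46 uM. After 24 h at 37 C, lytic HiBiT luminescence was read.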
# [2] = target: Calcium and integrin-binding protein 1 (Homo sapiens) (UniProt Q99828); assay: Primary qHTS for Identification of Calcium Integrin Binding Protein 1 (CIB1) Competitor (AID 1508620); also: potency is read from the fitted curve at half-maximal effect;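 as to activity change, negative = inhibition: GST tagged CIB1 binding a fluorescein labelled alphaIIb integrin peptide tracer; top concentration of the series differs between compounds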
# Chain of Calcium and integrin-binding protein 1 (Homo sapiens) (Q99828 whole entry, looked up): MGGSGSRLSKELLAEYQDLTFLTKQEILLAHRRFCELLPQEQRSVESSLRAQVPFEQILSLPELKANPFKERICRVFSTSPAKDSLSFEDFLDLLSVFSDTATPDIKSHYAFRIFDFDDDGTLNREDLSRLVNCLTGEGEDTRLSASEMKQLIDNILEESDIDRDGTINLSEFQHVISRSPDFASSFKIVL
# Method in brief: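 CIB1-GST (1 uM final) and compound incubated 15 min at room temperature before adding FITC-alphaIIb peptide tracer (100 nM final). Competition for binding read by fluorescence polarization (ex 480, em 540) after another 15 min at room temperature.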
# [3] = Primary qHTS for inhibitors of nuclear receptor binding SET domain protein 2 (NSD2) in an RCH-ACV wild type WT cells (2C) (AID 1645877); also: nearly all actives have a fitted effect of over 70% in size; also: potency is read from the fitted curve at half-maximal effect
# [4] = target: Cytochrome P450 2D6 (Homo sapiens) (UniProt P10635); assay: Cytochrome P450 family 2 subfamily D member 6 (CYP2D6) small molecule antagonists: luciferase biochemical (cell-free) qHTS assay (AID 1645840; active = well fitted curve in the direction sought with a large enough effect in the repeat runs; an effect the other way counts as inactive or inconclusive; also: nearly all actives have a fitted effect of over 55% in size; also: potency is read from the fitted curve at half-maximal effect; as to activity change, negative = inhibition: series mostly up to about 57 µM)
# Chain of Cytochrome P450 2D6 (Homo sapiens) (P10635 whole entry, looked up): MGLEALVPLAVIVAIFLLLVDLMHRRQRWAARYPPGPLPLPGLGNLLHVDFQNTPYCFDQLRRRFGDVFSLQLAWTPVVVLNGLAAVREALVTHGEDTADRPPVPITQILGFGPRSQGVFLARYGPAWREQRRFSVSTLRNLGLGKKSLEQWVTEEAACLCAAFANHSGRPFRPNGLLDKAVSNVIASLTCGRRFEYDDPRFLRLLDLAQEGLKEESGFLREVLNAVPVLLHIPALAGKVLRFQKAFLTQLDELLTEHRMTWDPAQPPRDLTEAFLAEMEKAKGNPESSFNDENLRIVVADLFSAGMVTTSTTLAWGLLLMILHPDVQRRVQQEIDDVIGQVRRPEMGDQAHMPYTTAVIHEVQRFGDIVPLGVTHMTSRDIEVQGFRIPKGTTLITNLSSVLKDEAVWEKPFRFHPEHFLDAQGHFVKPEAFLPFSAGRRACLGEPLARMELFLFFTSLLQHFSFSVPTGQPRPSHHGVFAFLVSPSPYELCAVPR
# Method in brief: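 P450-Glo luminescent screen: recombinant CYP2D6 enzyme–proluciferin substrate mix preincubated with compound 10 min at room temperature, then NADPH regeneration added for 1 h at room temperature. Detection reagent added for 20 min; luciferin light read as relative luminescence units.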
# [5] = target: Cytochrome P450 2C9 (Homo sapiens) (UniProt P11712); assay: Cytochrome P450 family 2 subfamily C member 9 (CYP2C9) small molecule antagonists: luciferase biochemical (cell-free) qHTS assay (AID 1645842; active = well fitted curve in the direction sought with a large enough effect in the repeat runs; an effect the other way counts as inactive or inconclusive; also: nearly all actives have a fitted effect of over 55% in size; also: potency is read from the fitted curve at half-maximal effect; as to activity change, negative = inhibition: series mostly up to about 57 µM)
# Chain of Cytochrome P450 2C9 (Homo sapiens) (P11712 whole entry, looked up): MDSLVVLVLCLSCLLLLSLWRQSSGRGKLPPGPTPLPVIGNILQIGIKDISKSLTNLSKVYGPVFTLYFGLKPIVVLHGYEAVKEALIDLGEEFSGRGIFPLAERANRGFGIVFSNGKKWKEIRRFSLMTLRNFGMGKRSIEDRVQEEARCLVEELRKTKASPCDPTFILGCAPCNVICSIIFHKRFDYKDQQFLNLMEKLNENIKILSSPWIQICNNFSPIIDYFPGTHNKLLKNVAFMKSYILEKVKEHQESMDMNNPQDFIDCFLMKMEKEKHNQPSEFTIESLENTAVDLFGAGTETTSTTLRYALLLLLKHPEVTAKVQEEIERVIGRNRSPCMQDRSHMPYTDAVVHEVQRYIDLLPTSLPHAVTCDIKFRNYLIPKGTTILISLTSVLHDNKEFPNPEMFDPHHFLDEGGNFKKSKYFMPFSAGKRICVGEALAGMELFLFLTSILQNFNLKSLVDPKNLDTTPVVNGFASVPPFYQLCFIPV
# Method in brief: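 Luminescence, after 20 min with luciferin detection reagent, reflected CYP2C9 turnover during a 1 h NADPH-driven reaction at 37C. Enzyme-substrate mix contained 0.4% bovine serum albumin and was preincubated with compound 10 min at room temperature.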
# [6] = Primary qHTS for inhibitors of nuclear receptor binding SET domain protein 2 (NSD2) in an isogenic RCH-ACV NSD2 p.E1099K mutant (9B) (AID 1645876); also: nearly all actives have a fitted effect of over 70% in size
# [7] = target: Calcium and integrin-binding protein 1 (Homo sapiens) (UniProt Q99828); assay: Confirmatory qHTS for Identification of Calcium Integrin Binding Protein 1 (CIB1) Competitor (AID 1508617); details: CIB1 binding competition assay, biochemical qHTS; also: potency is read from the fitted curve at half-maximal effect; nearly all actives have a fitted effect of over 65% in size
# Method in brief: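 Binding competition between test compounds and fluorescent alphaIIb peptide for 1 uM CIB1-GST is monitored by FP at 480/540 nm. Final compound range is up to 114 uM; unlabeled peptide serves as reference competitor.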
# [8] = target: N-terminal Xaa-Pro-Lys N-methyltransferase 1 (Homo sapiens) (UniProt Q9BV86); assay: Confirmatory qHTS for Inhibitors of N-terminal methyltransferase 1 (NTMT1): MTaseGlo Assay (AID 1645874); also: potency is read from the fitted curve at half-maximal effect; nearly all actives have a fitted effect of over 65% in size
# Chain of N-terminal Xaa-Pro-Lys N-methyltransferase 1 (Homo sapiens) (Q9BV86 whole entry, looked up): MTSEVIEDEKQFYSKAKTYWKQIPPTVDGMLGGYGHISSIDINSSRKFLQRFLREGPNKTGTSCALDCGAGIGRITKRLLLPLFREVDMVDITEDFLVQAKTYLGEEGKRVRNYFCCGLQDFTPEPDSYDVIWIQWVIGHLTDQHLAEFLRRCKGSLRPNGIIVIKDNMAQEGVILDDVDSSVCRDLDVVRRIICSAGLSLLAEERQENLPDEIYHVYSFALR
# Method in brief: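 Compounds are incubated with 125 nM NTMT1 and 100 uM SAM for 15 min before the SPKRIA peptide (1 uM) starts a 30 min room-temperature methylation. SAH is measured by coupled luciferase luminescence and curves fitted to a Hill equation.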
# [9] = Redox Reaction Profiling qHTS: Assay Interference Panel against the NCATS CANVASS Library (AID 1347401)
# Method in brief: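 Cell-free redox surrogate: 5 uM resazurin + 200 uM DTT, 50 mM HEPES pH 7.3/50 mM NaCl; cpds pinned, 11-pt qHTS; Ex525/Em598 read t0 and t=15 min, dark.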
smiles,measurement,setting,value
Cc1ncc(Cl)cc1NCc1ccc(C(=O)NC(CC2CCCC2)C(=O)NC2CC2)s1 (configuration not stated),outcome,[1],inactive
same,Potency,[2],inactive
same,Potency,[3],14.8 µM (active)
Cc1cc(C)c2nc(-c3ccccn3)cc(C(=O)Nc3ccc(S(=O)(=O)Nc4onc(C)c4C)cc3)c2c1,Potency,[2],inactive
Nc1ncnc2c1C(=O)N(c1ccc(C3CCC(CC(=O)O)CC3)cc1)CCO2 (configuration not stated),outcome,[1],inactive
same,Potency,[2],inactive
same,Potency,[4],inactive
same,Potency,[5],inactive
same,Potency,[6],inactive
same,Potency,[3],inactive
CC(=O)NC(Cc1c[nH]c2ccccc(=O)c12)C(=O)O (configuration not stated),Potency,[7],44.7 µM (active)
same,Potency,[6],inactive
same,Potency,[3],inactive
Cc1ccccc1-n1nc(-c2c(-c3ccc(F)cc3)nn3c2NC[C@@H](CO)C3)ccc1=O,outcome,[1],inactive
same,Potency,[2],inactive
same,Potency,[5],6.74 µM (active)
C[C@@H]1O[C@@H](O[C@H]2[C@H](OC(=O)[C@]34CCC(C)(C)C[C@H]3C3=CCC5[C@@]6(C)CC[C@H](O[C@@H]7O[C@H](CO[C@@H]8OC[C@H](O)[C@H](O)[C@H]8O)[C@@H](O)[C@H](O)[C@H]7O)C(C)(C)C6CC[C@@]5(C)[C@]3(C)C[C@H]4O)OC[C@@H](O)[C@@H]2O)[C@H](O)[C@H](O[C@@H]2OC[C@](O)(CO)[C@H]2O)[C@H]1O[C@@H]1OC[C@H](O)[C@H](O[C@@H]2OC[C@@H](O)[C@H](O)[C@H]2O)[C@H]1O (some centres not stated),"activity change, negative = inhibition",[2],2.98% [at 12.4 µM]
N#Cc1cccc(-c2c[nH]c3ncnc(N4CCOCC4)c23)c1,outcome,[1],inactive
same,Potency,[2],inactive
same,Potency,[5],2.39 µM (active)
same,Potency,[8],39.8 µM (active)
C=C1C(=O)OC2CC(COC(=O)C(C)C)=C(C(C)CCCOC(C)=O)[C@@H](OC(C)=O)C12 (some centres not stated),Potency,[2],inactive
CC(=O)OC(C)(C)/C=C/C(=O)[C@](C)(O)C1[C@H](O)C[C@@]2(C)[C@@H]3CC=C4[C@@H](C[C@H](O[C@@H]5O[C@H](CO)[C@@H](O)[C@H](O)[C@H]5O)C(=O)C4(C)C)[C@]3(C)C(=O)C[C@]12C (some centres not stated),Potency,[2],inactive
COc1ccc2[nH]c(S(=O)Cc3ncc(C)c(OC)c3C)nc2c1 (configuration not stated),outcome,[1],inactive
same,Potency,[2],inactive
same,Potency,[6],inactive
C[C@@H]1O[C@@H](O[C@@H]2\C=C/C=C\C=C/C=C\C[C@H](C)OC(=O)/C=C\[C@H]3O[C@@H]3C[C@H](O)C[C@]3(O)C[C@@H](O)[C@@H](C(=O)O)[C@H](C2)O3)[C@H](O)[C@H](N)[C@@H]1O,outcome,[1],inactive
same,Potency,[2],inactive
same,Potency,[6],inactive
same,Potency,[3],inactive
CC(C)[C@@](O)(c1ccc2cc(OC(F)F)c(OC(F)F)cc2c1)c1cn[nH]n1,Potency,[2],inactive
COCCCc1sc(-c2ccccc2)nc1C(=O)Nc1ccccc1-c1nc2cc(CN3CCCC3)cnc2s1,outcome,[1],inactive
same,Potency,[2],inactive
CNc1nc(C)nc(N[C@H]2CCC[C@@H](C(=O)NCc3ccc(C#N)cc3C(F)(F)F)C2)n1,outcome,[1],inactive
same,Potency,[2],inactive
same,Potency,[5],inactive
same,Potency,[6],inactive
same,Potency,[3],inactive
CC(CCO)CCC1C2(C)CCCC(C)(C)C2CC[C@@]1(C)O (some centres not stated),Potency,[2],inactive
CCc1cccc2c3c([nH]c12)[C@@](CC)(CC(=O)O)OCC3,outcome,[1],inactive
same,Potency,[2],inactive
same,Potency,[6],inactive
same,Potency,[3],inactive
COc1ccc(CC(NC(C)=O)C(=O)O)cc1 (configuration not stated),Potency,[7],50.1 µM (active)
same,Potency,[6],inactive
same,Potency,[3],inactive
CC(C)c1ccc2c(c1)CCC1[C@](C)(C(=O)O)CCC[C@]21C (some centres not stated),outcome,[9],inactive
same,Potency,[2],inactive
same,Potency,[6],inactive
same,Potency,[3],inactive
CC(C)[C@](O)(c1ccc2cc(OC(F)F)c(OC(F)F)cc2c1)c1cn[nH]n1,outcome,[1],inactive
same,Potency,[2],inactive
Cc1cccc(-c2nn3c(c2-c2ccnc4ccc(C(N)=O)cc24)CCC3)n1,outcome,[1],inactive
same,Potency,[2],inactive
same,Potency,[4],inactive
same,Potency,[6],inactive
same,Potency,[3],inactive
Cc1c(F)cc(C(=O)NC2CC2)cc1-c1ccc(C(=O)NCC(C)(C)C)cn1,outcome,[1],inactive
same,Potency,[2],inactive
CC(C)N(CCCNC(=O)Nc1ccc(C(C)(C)C)cc1)C[C@H]1O[C@@H](n2ccc3c(N)ncnc32)[C@H](O)[C@@H]1O,outcome,[1],inactive
same,Potency,[2],inactive
same,Potency,[6],inactive
CCC(CC)CC1(C(=O)Nc2ccccc2SC(=O)C(C)C)CCCCC1,outcome,[1],inactive
same,Potency,[2],inactive
same,Potency,[4],inactive
same,Potency,[5],1.9 µM (active)
same,Potency,[6],inactive
CCCCOc1nc(N)c2c(n1)N(Cc1cccc(CN3CCCC3)c1)CC(=O)N2,outcome,[1],inactive
same,Potency,[2],inactive
same,Potency,[4],3.38 µM (active)
same,Potency,[6],inactive
same,Potency,[3],inactive
O=C(/C=C/C=C/c1ccc2c(c1)OCO2)N1CCCCC1,outcome,[9],inactive
same,outcome,[1],inactive
same,Potency,[2],inactive
Cc1c(Cc2ccc3ccccc3n2)c2cc(F)ccc2n1CC(=O)O,Potency,[7],50.1 µM (active)
same,Potency,[2],44.7 µM (active)
same,Potency,[4],inactive
same,Potency,[6],inactive
same,Potency,[3],inactive
C/C(=C\CC/C(C)=C/CC[C@]1(C)CCc2cc(O)cc(C)c2O1)CC/C=C(\C)C(=O)O,outcome,[9],inactive
same,Potency,[6],inactive
same,Potency,[3],inactive
Cc1nc(-c2cccnc2)sc1C(=O)Nc1ccccc1-c1cn2c(CN3CCOCC3)csc2n1,outcome,[1],inactive
same,Potency,[2],inactive
same,Potency,[6],inactive
same,Potency,[3],inactive
